Holding throughout (assay): NCI-60 one-dose screen, 48 h (100 = growth as untreated, 0 = no growth, -100 = all killed)
What all share (settings): 10 µM unless noted

For experiment [1], the system named is HCT-15 colon.
The test system of experiment [2] is HT29 colon.
For experiment [3], the system named is SNB-75 CNS.
Experiment [4] relates to SNB-19 CNS.
Experiment [5] has as its system U251 CNS.
Experiment [6] has as its system PC-3 prostate.
Experiment [7] concerns SK-MEL-5 melanoma.
In experiment [8] the test system is UACC-62 melanoma.
The test system of experiment [9] is LOX IMVI melanoma.
Experiment [10] relates to SK-MEL-28 melanoma.
In experiment [11] the test system is SK-MEL-2 melanoma.
Experiment [12] has as its system EKVX NSCLC.
The subject of experiment [13] is UO-31 renal.
The test system of experiment [14] is TK-10 renal.
In experiment [15] the test system is ACHN renal.
Experiment [16] has as its system CAKI-1 renal.
For experiment [17], the system named is A498 renal.
Experiment [18] relates to CCRF-CEM leukemia.
Experiment [19] has as its system MOLT-4 leukemia.
Experiment [20] deals with SN12C renal.

These results are taken from PubChem BioAssay (NCI).

The panel holds about 83,000 compounds, 20% with a hit somewhere; the sample as a whole holds those more often.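 Negative percent growth values reflect cell death: -40 means 40% of the cells present at the start died, and -100 means all died.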 Unmarked numbers belong to inactive results. Activity calls are given as the source filed them. The calls were made as follows: active = growth percent below 10; inactive = the rest.

Turning to `C=C1C(=O)O[C@H]2[C@H]1CC/C(CNS(=O)(=O)c1cccc3ccccc13)=C\CC[C@@]1(C)O[C@@H]21`, the growth is -25% (active) in experiment [1]; -3.2% (active) in experiment [2]; 66.5% in experiment [3]; 67.2% in [4]; 53.1% in experiment [5]; 45.7% in [6]. Further, the growth in experiment [7] was 41.4%; in [8] it was 29%; in experiment [9], 14.3%; in [10], 2.74% (active); in experiment [11], 59.4%; in [12] it was 59.4%. In addition, the growth in experiment [13] was 21.9%; in experiment [14], 8.61% (active); in experiment [15] it was 3.67% (active); in experiment [16], 34.5%; in experiment [17] it was 70.9%; in [18], 1.32% (active). In addition, the growth in [19] is 6.51% (active).

For `CC(=O)[C@@H]1CC[C@]2(CO)CC[C@]3(C)[C@H](CC[C@@H]4[C@@]5(C)CCCNC(C)(C)[C@@H]5CC[C@]43C)[C@@H]12`, the growth in experiment [1] is 81.5%; in experiment [2], 68.1%; in experiment [3], 86%; in experiment [4], 99.1%; in [5] it was 108%; in experiment [6], 86%. Further, the growth in [7] was 92.7%; in experiment [8], 94.7%; in [9], 95.6%; in [10], 113%; in experiment [11], 105%; in [12], 95.4%. The growth was 84.4% in experiment [13]; 110% in experiment [14]; 107% in [15]; 97.1% in [16]; 95.3% in [17]; 103% in experiment [18]. Moreover, in experiment [19], the growth is 95.3%.

Take `Cc1cc2nc3c4cc(C=O)ccc4n(CCN(C)C)c3nc2cc1C`: the growth in experiment [1] was 2.81% (active); in [2] it was 6.7% (active); in experiment [3], 28.2%; in [4], 28.1%; in [5] it was 16.8%; in [6], 15.5%. Further, the growth is 6.63% (active) in experiment [7]; 21.5% in [8]; -40.5% (active) in experiment [9]; 37.1% in [10]; 11.7% in [11]; 25.4% in experiment [12]. The growth in [13] was -28.6% (active); in [14] it was 23.2%; in experiment [15], -15% (active); in [16], 3.46% (active); in experiment [18], 21.7%; in [19], 9.19% (active).

In the case of `C/C(=N\NC(=O)CSc1nc2ccccc2c(=O)n1CCc1ccc(S(N)(=O)=O)cc1)c1ccccn1`, the growth in experiment [1] was 26.8%; in experiment [2] it was 31.5%; in experiment [3], 74.5%; in [4] it was 46.6%; in [5], 31.8%; in [6] it was 50.7%. The growth in experiment [7] is 24.9%; in [8], 19.5%; in experiment [9], 13.8%; in [10], 37.6%; in experiment [11], 47.2%; in experiment [12], 30.5%. For the same molecule, the growth in experiment [13] was 29.8%; in experiment [14], 34.5%; in experiment [15] it was 21.2%; in experiment [16] it was 37.6%; in experiment [18], 20.6%; in experiment [19], 17.7%.

Regarding `COc1ccccc1/C(C)=N/NC(=O)CSc1nc2ccccc2c(=O)n1Cc1ccc(S(N)(=O)=O)cc1`, the growth in experiment [1] is 97.6%; in experiment [2], 114%; in experiment [3] it was 89.7%; in [4], 93.3%; in [5] it was 103%; in experiment [6], 111%. Also, the growth in [7] was 97.5%; in experiment [8] it was 97.4%; in experiment [9], 89.9%; in experiment [10], 114%; in experiment [11], 106%; in experiment [12], 85.6%. The growth in experiment [13] was 77.3%; in experiment [14], 96.1%; in experiment [15], 105%; in experiment [16] it was 85.4%; in [18], 94.5%; in experiment [19], 97%.

For `O=C(/C=C(O)/C=C/c1ccc(SC(F)(F)F)cc1)/C=C/c1ccc(SC(F)(F)F)cc1`, the growth was 88.5% in [1]; 83.2% in experiment [2]; 115% in [3]; 90.3% in [4]; 66.5% in experiment [5]; 81% in experiment [6]. Further, the growth in [7] is 91.4%; in experiment [8], 75.9%; in experiment [9] it was 72%; in experiment [10], 100%; in experiment [11], 101%; in experiment [12], 111%. Also, the growth in [20] was 94.2%; in [13], 73.1%; in experiment [14], 101%; in [15], 102%; in experiment [16], 96%; in [18], 60.7%. In [19], the growth was 76.1%.

As to `N#CC(C(=O)/C(=N/NC(=O)c1ccccc1O)C(C#N)c1ccccc1)c1ccccc1` (stereo not drawn), the growth in experiment [1] was 43.1%; in experiment [2] it was 101%; in experiment [3] it was 18%; in experiment [4] it was 33.2%; in experiment [5], 6.45% (active); in experiment [6] it was 55.2%. Moreover, the growth in experiment [7] is 81.7%; in experiment [8], 21.7%; in experiment [9], 44.7%; in experiment [10], 83.7%; in [11], 68.6%; in experiment [12] it was 76.7%. In addition, the growth in [13] was 29.4%; in experiment [14], 69.7%; in experiment [15], 31%; in experiment [16], 82.5%; in experiment [17] it was 30.9%.

As to `Cc1ccc(-c2[nH][nH]c(=O)c2-c2nc3ccccc3s2)cc1`, the growth in [1] was 99.1%; in [2], 104%; in experiment [3], 79.4%; in experiment [4] it was 97.9%; in experiment [5] it was 103%; in [6], 96.9%. The growth in [7] is 102%; in experiment [8], 95.9%; in [9] it was 95.7%; in experiment [10] it was 111%; in experiment [11] it was 108%; in experiment [12] it was 97.4%. Also, the growth in experiment [13] is 78.7%; in experiment [14] it was 107%; in [15] it was 97.3%; in experiment [16], 88.7%; in [18], 93.3%; in [19], 100%.

Turning to `CCCCCN1C=C/C(=C\C(=O)N(C)c2ccccc2Br)c2ccccc21`, the growth in [1] is 102%; in [2] it was 98.3%; in experiment [3] it was 91.7%; in experiment [4] it was 94.6%; in [5] it was 87.7%; in experiment [6], 92.1%. Also, the growth in experiment [7] was 94.2%; in experiment [8], 81.6%; in [9], 93.6%; in experiment [10], 105%; in experiment [11] it was 109%; in experiment [12], 91.2%. The growth is 87.8% in [13]; 99.7% in [14]; 104% in experiment [15]; 82.2% in experiment [16]; 96% in experiment [18]; 89.3% in experiment [19].

On to `CN(C)CC(O)c1ccc(/C=C/c2ccc(Cl)cc2)cc1` (stereo not drawn), for which the growth is -51.7% (active) in [1]; -69.5% (active) in [2]; -24.8% (active) in [3]; 32.1% in experiment [4]; -94% (active) in experiment [5]; -30.3% (active) in experiment [6]. Also, the growth was -91.5% (active) in experiment [7]; -79% (active) in experiment [8]; -54.2% (active) in experiment [9]; -88.2% (active) in experiment [10]; -63.9% (active) in [11]; 29.7% in experiment [12]. The growth in experiment [13] was -67.2% (active); in [14] it was -91.5% (active); in experiment [15] it was -50.1% (active); in [16], -46.1% (active); in experiment [18] it was -43.8% (active); in [19], -29.7% (active).

As for `CN1CCN(CCNc2nccc(-c3c(-c4cccc(O)c4)nc4sccn34)n2)S1(=O)=O`, the growth in experiment [1] is 50.6%; in experiment [2], 43.9%; in experiment [3], 54.2%; in experiment [4] it was 115%; in experiment [5], 94.2%; in [6], 68.5%. For the same molecule, the growth in experiment [7] was 33%; in experiment [8] it was 3.85% (active); in [9], 23.8%; in [10], 15%; in experiment [11] it was -24.9% (active); in experiment [12], 99.1%. Besides, the growth was 56.2% in experiment [13]; 94.1% in [14]; 37.4% in experiment [15]; 61.8% in experiment [16]; 119% in [17]; 76.7% in experiment [18].

As for `CC1(C)c2[nH]c3ccccc3c2C[C@]2(C)[C@H]3C(=O)C=C4[C@@H]5C[C@@](C)(C(N)=O)CC[C@]5(C)CC[C@@]4(C)[C@]3(C)CC[C@@H]12`, the growth in experiment [1] is 65.8%; in [2] it was 56.3%; in [3] it was 89.3%; in experiment [4] it was 78.6%; in [5] it was 70.4%; in experiment [6] it was 42.1%. The growth in experiment [7] was 72%; in experiment [8] it was 70.6%; in experiment [9] it was 83%; in [10], 93.3%; in experiment [11] it was 81.8%; in [12], 68.4%. Moreover, the growth in experiment [20] was 72%; in experiment [13], 42.6%; in experiment [14], 70.5%; in experiment [15], 76.7%; in [16], 82.8%; in experiment [18] it was 66.7%. The growth in experiment [19] was 32.6%.

Take `CC(=O)[C@@H]1CC[C@]2(C(N)=O)CC[C@]3(C)[C@H](CC[C@@H]4[C@@]5(C)CCCNC(C)(C)[C@@H]5CC[C@]43C)[C@@H]12`: the growth in experiment [1] is 70.7%; in experiment [2], 3.98% (active); in experiment [3], 80.4%; in [4] it was 86.2%; in [5] it was 81.7%; in [6] it was 65.5%. In addition, the growth in experiment [7] was 75.9%; in [8] it was 83.5%; in experiment [9], 84.4%; in [10], 95.8%; in experiment [11], 86.2%; in experiment [12] it was 93.9%. In addition, the growth is 76.5% in experiment [13]; 120% in experiment [14]; 107% in experiment [15]; 93.1% in [16]; 96.6% in [17]; 88.3% in [18]. In addition, the growth in experiment [19] was 60.5%.
